Assay [1] in a line: qHTS profiling of the MIPE4 collection as inhibitors of Plasmodium falciparum (DD2) proliferation (Rep 2) (AID 743346; call rule not given here). The note with it: P. falciparum Dd2 in erythrocytes, SYBR Green DNA, 72 h; at 28.5 µM unless noted. In short, it runs like this:
(§1)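 Erythrocytes infected with P. falciparum (0.3% parasitemia, 2.5% hematocrit) incubated with compounds 72 h at 37 C, 5% CO2. Lysis with saponin/Triton buffer containing SYBR Green I, overnight at room temperature in the dark; DNA fluorescence (485/535 nm) normalised to 0.29 uM artemisinin and DMSO.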
(Quantitative high-throughput screening tests each substance at several concentrations.)

A short description of assay [2]: qHTS profiling of the MIPE4 collection as inhibitors of Plasmodium falciparum (HB3) proliferation (AID 743347; call rule not given here;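 also: plate controls were DMSO vehicle wells for no effect and artemisinin wells for full effect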). The settings on record: P. falciparum HB3 in erythrocytes, SYBR Green DNA, 72 h; at 28.5 µM unless noted. In short, it runs like this: as §1
Assay [3] in a line: High-throughput drug toxicity screening in the BPDCN cell line Gen2.2 (AID 1224824; call rule not given here;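 also: cells exposed to compounds for 48 h before reading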). The note with it: Gen2.2 BPDCN cells; at 45.8 µM (top of the series) unless noted. In short, it runs like this: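 Readout is ATP luminescence from Gen2.2 cells after two days of drug exposure in serum-containing medium at 37 °C. Values express percent activity, with vehicle defining full signal and 9.2 uM bortezomib defining zero.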

A short description of assay [4]: High-throughput drug toxicity screening in the BPDCN cell line Cal-1 (AID 1224825; call rule not given here). The note with it: Cal-1 BPDCN cell viability, qHTS; at 45.8 µM (top of the series) unless noted. The method, boiled down:
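Exponentially growing Cal-1 cells, 500 per well in phenol red-free RPMI with 10% FBS, were exposed to compounds for 48 h at 37 °C, 5% CO2. Viability was read by CellTiter-Glo luminescence and normalised to DMSO (100%) and 9.2 uM bortezomib (0%).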

Assay [5] is described as follows: qHTS assay for measurement of the activity of small molecule inhibitors on Zika virus induced Caspase-3 activity in human iPSC derived neural progenitor cells (hNPCs) (AID 1224857). Also: nearly all actives have a fitted effect of over 65% in size. Also: potency is read from the fitted curve at half-maximal effect. In short, it runs like this:
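Cells were plated at 350 per well and grown 16 to 20 hours. Compound pretreatment lasted one hour, after which ZIKV (2 FFU/cell) was added for 6 hours. Percent inhibition was normalized between uninfected and infected controls.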

Assay [6] can be described thus: qHTS assay for measurement of the activity of small molecule inhibitors on Zika virus induced Caspase-3 activity in human astrocytoma cells (AID 1224859).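 Also: plate controls were ZIKV-infected untreated cells for no effect and uninfected cells for full effect.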 In short, it runs like this:
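Percent inhibition of virus-induced caspase-3/7 signal is calculated against uninfected and ZIKV-infected control cells. Cells are SNB-19, infected at 2 FFU/cell for 6 h after 1 h compound exposure.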

Assay [7] can be described thus: qHTS Screen of the MIPE 4.0 Collection Against Ewings Sarcoma (RDES) (AID 1259252). Also: nearly all actives have a fitted effect of over 35% in size. Also: potency is read from the fitted curve at half-maximal effect. In short, it runs like this:
(§2)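 Here, cells in 5% FBS RPMI were exposed for two days (48 h) to compound dilutions added four hours after plating. ATP-based CellTiter-Glo luminescence measured viability, normalized to vehicle and no-cell blanks.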

Assay [8] is described as follows: qHTS Screen of the MIPE 4.0 Collection Against Ewings Sarcoma (TC71) (AID 1259253). Also: potency is read from the fitted curve at half-maximal effect; nearly all actives have a fitted effect of over 40% in size. In short, it runs like this: as §2
The nature of assay [9]: qHTS Screen of the MIPE 4.0 Collection Against Ewings Sarcoma (EW8) (AID 1259255). Also: nearly all actives have a fitted effect of over 35% in size. Also: potency is read from the fitted curve at half-maximal effect.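 As to viability: 100% = DMSO-treated cells and 0% = medium-only wells without cells.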 In short, it runs like this: as §2
Assay [10] in a line: qHTS Screen of the MIPE 4.0 Collection Against Ewings Sarcoma (TC32) (AID 1259256). Also: nearly all actives have a fitted effect of over 45% in size. Also: potency is read from the fitted curve at half-maximal effect. In short, it runs like this:
as §2

Inconclusive results are not listed. Active and inactive are the calls of the source. Unless noted, calls follow the shape of the dose curve; as a rule, active = well fitted inhibition curve with a large enough effect; inconclusive = small, poorly fitted or top-dose-only effect; inactive = no such curve, though single readings can be large or run the other way.

For `CC(=CC(=O)Nc1ccccc1C(=O)O)c1ccc2ccccc2c1`, the parasite growth, % of control (lower = inhibition) in [1] was found to be 133%. The molecule further showed a growth, % of control in [2] of 674%. Moreover, the cell viability, % of control (lower = more cytotoxic) in assay [3] was found to be 115%. For the same molecule, the viability (% of control) in assay [4] amounted to 77.7%. Further, the Potency entry in assay [5] and in [6] was “inactive” in each case. Also, the Potency in [7] was 4180 nM (active); in assay [8], 13200 nM (active); in [9] it was 10500 nM (active).

In the case of `CC(=O)OCC(=O)[C@@]1(O)CC[C@H]2[C@@H]3CCC4=CC(=O)CC[C@]4(C)[C@@H]3C(=O)C[C@@]21C`, the parasite growth, % of control (lower = inhibition) in assay [1] stood at 122%. The growth, % of control in [2] is 96.5%. Besides, in assay [3], the cell viability, % of control (lower = more cytotoxic) was found to be 108%. Also, the viability (% of control) in assay [4] was determined as 111%. Also, the Potency entry in assay [5], in [6], in assay [7], in [9] and in [10] was “inactive” throughout.

As for `Cc1ccccc1C(=O)Nc1ccc(C(=O)N2CCCC(O)c3cc(Cl)ccc32)c(C)c1` (configuration not stated), in [1], the parasite growth, % of control (lower = inhibition) amounted to 46%. In assay [2], this molecule had a growth, % of control of 24.6%. For the same molecule, the cell viability, % of control (lower = more cytotoxic) in assay [3] stood at 129%. Further, the viability (% of control) in assay [4] turned out to be 104%. For the same molecule, the Potency result in [5], in assay [6], in assay [7], in [9] and in assay [10] was “inactive” throughout.

`C=CC(=O)Nc1cc(NC(=O)c2ccc(C)c(NC(=O)c3ccno3)c2)cc(C(F)(F)F)c1`: the parasite growth, % of control (lower = inhibition) in assay [1] was found to be 57.2%. The growth, % of control in [2] is 22.8%. In addition, in [3], the cell viability, % of control (lower = more cytotoxic) is 4.74%. In addition, the viability (% of control) in assay [4] was 3.59%. Besides, the Potency entry in [5] and in [6] was “inactive” throughout. For the same molecule, the Potency in assay [7] was 23500 nM (active); in assay [8] it was 20900 nM (active); in assay [9] it was 20900 nM (active).

Turning to `COc1ccc(C[C@@H](C)[C@@H](C)Cc2ccc(OC)c(OC)c2)cc1OC`, the parasite growth, % of control (lower = inhibition) in [1] was found to be 60.3%. Also, the growth, % of control in assay [2] amounted to 30.9%. In addition, the cell viability, % of control (lower = more cytotoxic) in [3] came out at 6.99%. Further, in [4], the viability (% of control) amounted to 8.52%. In addition, the Potency entry in assay [5] and in assay [6] was “inactive” each time. Also, the Potency in [7] was 743 nM (active); in assay [8], 1180 nM (active); in [9] it was 1180 nM (active).

As to `C=CC(=O)N1CCc2ccc(-n3c(=O)ccc4cnc5ccc(-c6cnn(C)c6)cc5c43)cc21`, the parasite growth, % of control (lower = inhibition) in assay [1] is 8.38%. Besides, the growth, % of control in assay [2] came to 4.27%. Further, the cell viability, % of control (lower = more cytotoxic) in assay [3] was found to be 1.99%. Besides, in [4], the viability (% of control) was found to be 2.44%. Also, the Potency entry in assay [5] and in [6] was “inactive” throughout. Besides, the Potency in assay [7] is 6620 nM (active); in assay [9] it was 3320 nM (active); in assay [10], 3320 nM (active).

Turning to `CN[C@H]1[C@@H](O)[C@@H]2O[C@@H]3O[C@H](C)CC(=O)[C@]3(O)O[C@@H]2[C@@H](NC)[C@H]1O`, the parasite growth, % of control (lower = inhibition) in assay [1] is 19.2%. The molecule further displayed a growth, % of control in assay [2] of 6.56%. For the same molecule, the cell viability, % of control (lower = more cytotoxic) in assay [3] was determined as 9.59%. Also, the viability (% of control) in [4] worked out at 5.36%. For the same molecule, the Potency in assay [5] was 16600 nM (active); in assay [7] it was 52.6 nM (active); in assay [9], 1320 nM (active); in assay [10], 1050 nM (active). Besides, the Potency result in assay [6] was “inactive”.

On to `C=Cc1c(C)c2cc3nc(cc4[nH]c(cc5nc(cc1[nH]2)C(C)=C5CCC(=O)O)c(CCC(=O)OC)c4C)[C@@]1(C)C3=CC=C(C(=O)OC)[C@H]1C(=O)OC`, for which the parasite growth, % of control (lower = inhibition) in [1] amounted to 6.94%. Further, the growth, % of control in assay [2] is 4.7%. In addition, the cell viability, % of control (lower = more cytotoxic) in [3] was determined as 5.48%. Besides, in [4], the viability (% of control) worked out at 3.29%. In addition, the Potency result in [5] and in [6] was “inactive” each time. Besides, the Potency is 41.8 nM (active) in assay [7], 83.3 nM (active) in [8] and 118 nM (active) in assay [9].

As for `Cc1cnc(NC(=O)Nc2cc(Br)c(C)cc2OC[C@@H]2CNCCO2)cn1`, the parasite growth, % of control (lower = inhibition) in assay [1] came out at 8.58%. For the same molecule, the growth, % of control in assay [2] came to 2.97%. In addition, in assay [3], the cell viability, % of control (lower = more cytotoxic) came to 20.9%. In addition, the viability (% of control) in assay [4] came out at 7.84%. For the same molecule, the Potency result in assay [5] and in assay [6] was “inactive” in each case. Also, the Potency was 2350 nM (active) in assay [7], 590 nM (active) in assay [8], 833 nM (active) in assay [9] and 590 nM (active) in assay [10].
